According to PMC4552634, “A New Set of Chemical Starting Points with Plasmodium falciparum Transmission-Blocking Potential for Antimalarial Drug Discovery” (PLoS ONE, 2015):
Out of some 13,000 compounds screened, about 3,200 (25%) showed an effect of 50% or more. The list shows a part of the results.

What follows are compounds tested on P. falciparum stage V gametocytes. Details: 48 h, 5 µM; inhibitor.
Design: BacTiter-Glo ATP luminescence viability of purified stage V gametocytes in 384-well plates, per cent inhibition versus DMSO

| Compound | % Inhibition [%] |
| --- | --- |
| Nc1nc2cccc3ccc4cccc1c4c32 [TCMDC-142055] | 15.08 |
| COc1ccc(CNCCCCCCNCCc2ccc(Cl)cc2)cc1OC [TCMDC-131282] | 88.88 |
| Cc1ccc(NS(=O)(=O)c2cccs2)cc1-c1cccc(C(=O)Nc2ccc(F)cc2)c1 [TCMDC-133590] | -57.86 |
| COc1ccc(-n2c(=O)c3c(n4c(SC(C)C)nnc24)-c2ccccc2CC32CCCCC2)cc1 [TCMDC-125706] | 19.59 |
| COc1ccc2nccc(N3CCN(CCNCc4ccc5c(n4)NC(=O)CO5)CC3)c2n1 [TCMDC-141968] | 1.504 |
| Cc1cc(NCc2ccccc2)nc2cc(O)ccc12 [TCMDC-125297] | 15.33 |
| CCc1cn(CCc2ccccc2)c2ccc(C(=O)N[C@@H](Cc3ccccc3)[C@H](O)CNC(C)(C)CCCC(C)C)cc12 [TCMDC-135282] | 76.37 |
| CN1CCN(c2ccc3nc(-c4ccc5nc(-c6ccc(O)cc6)[nH]c5c4)[nH]c3c2)CC1 [TCMDC-125507] | 11.14 |
| CC(C)(Cc1ccc(Cl)cc1)NCCCCCCNCCc1ccc(O)c(O)c1 [TCMDC-131277] | 114.6 |
| c1ccc(Oc2cccc(Nc3ccnc4ccccc34)c2)cc1 [TCMDC-137251] | 14.27 |
| COc1cc(C(=O)Nc2ccc3nc(N4CCN(C)CC4)cc(C)c3c2)cc(OC)c1OC [TCMDC-123591] | 10.02 |
| CCN(CCCN1CCCCC1)c1cc(C)nc(Nc2cc(Cl)ccc2C)n1 [TCMDC-132446] | 50.43 |
| C=C[C@H]1CN(CCCCCCC)CC[C@H]1CC(=O)Nc1cnnc2ccc(OC)cc12 [TCMDC-139791] | 45.94 |
| NCCCNc1ccnc2cc(Cl)ccc12 [TCMDC-123921] | 17.37 |
| CN(C)CCOc1cc(NC(=O)Nc2ccc(-c3ccncc3)c(C(F)(F)F)c2)ccc1Cl [TCMDC-139224] | -31.22 |
| CCCNC[C@@H](O)[C@H](Cc1ccccc1)NC(=O)c1cc(NCC)cc(N2CCCCS2(=O)=O)c1 [TCMDC-135269] | 19.71 |
| CCOc1ccc(C(=O)Nc2cc(Br)c3c(c2)CNCC3)cc1C#N [TCMDC-139731] | 94.42 |
| CN(C)CC(O)C(c1ccccc1)c1ccc(Cl)cc1 (centres unmarked) [TCMDC-131413] | 8.677 |
| O=C(NCc1cccc(C(F)(F)F)c1)C1CCCN(C(=O)c2ccc(O)c(-c3ccc(Cl)c(Cl)c3)c2)C1 (centres unmarked) [TCMDC-140885] | 20.85 |
| Cc1ccc(NC(=O)c2nc(N3CCN(c4ccncc4)CC3)ccc2Cl)cc1F [TCMDC-135103] | 90.08 |
| COc1ccccc1CCNc1nc(C)cc(N[C@@H](Cc2ccccc2)C(=O)NCCOc2ccccc2)n1 [TCMDC-134862] | 100.5 |
| O=C(/C=C/c1ccc(Cl)c(Cl)c1)NCCCCCN1CCC(NC(=O)Nc2ccc(C(F)(F)F)cc2)CC1 [TCMDC-135723] | -19.76 |
| O=C(/C=C/c1cccc2c1OCO2)Nc1ccnc2ccncc12 [TCMDC-139845] | -12.08 |
| O=C(C1CCCCC1)N1CCOC(CCN2CCC(c3ccccc3)CC2)(c2ccc(Cl)c(Cl)c2)C1 (stereo not drawn) [TCMDC-135329] | -33.1 |
| CCCc1nc2c(N3CC(NC(=O)/C=C/c4ccccc4)C3)cccc2n1C1CC1 [TCMDC-134613] | 8.32 |

| Compound | % Inhibition [%] |
| --- | --- |
| C#CCOc1ccccc1CN1CCC(N2CCc3cc(NC(=O)c4cc(C)on4)ccc32)C1 (stereo not drawn) [TCMDC-135075] | -4.764 |
| CC[C@H]1CN2CC[C@H]1C[C@H]2[C@H](O)c1cc(-c2ccc(Cl)c(Cl)c2)nc2ccc(OC)cc12 [TCMDC-141216] | 98.02 |
| CC(C)CNCc1ccc(-c2cccc(CN(CCCN3CCN(C)CC3)C(=O)/C=C/c3ccccc3)c2)cc1 [TCMDC-140542] | 91.48 |
| N#CCCN1CCN(Cc2cccc(-c3ccc(-c4nc5ccc(C(F)(F)F)cc5[nH]4)cc3)c2)CC1 [TCMDC-133844] | -10.1 |
| CC(C)N(Cc1ccc(-c2ccc(C(F)(F)F)cc2)cc1)C(=O)Cn1c(CCc2cccc(F)c2F)cc(=O)c2ccc(CCCN3CCCCC3)cc21 [TCMDC-141581] | 119.6 |
| Oc1cc(Nc2ccnc3cc(I)ccc23)ccc1F [TCMDC-138379] | -46.78 |
| CC(CNC(=O)c1cc2c(Cl)cc(Cl)cc2[nH]1)CNc1cc(=O)c2ccccc2[nH]1 (centres unmarked) [TCMDC-140624] | -21.72 |
| CCOc1ccc(Cc2c(C)nc3nc(N)nc(N)c3c2C)cc1 [TCMDC-137655] | 8.912 |
| CN(C)CCNC(=O)c1csc(Nc2ccc(Cl)c(Cl)c2)n1 [TCMDC-123722] | -60.24 |
| O=C(O)C(F)(F)F.c1cc(CNCCc2ccncc2)cc(-c2ccc(-c3nc4ccccc4[nH]3)s2)c1 [TCMDC-132842] | -14.4 |
| CN1CCN(CC(O)CNC(=O)Nc2ccc(Br)cc2)CC1 (centres unmarked) [TCMDC-134635] | 15.1 |
| N#Cc1ccc(NC(=O)N2CCCN(CCCCCNC(=O)/C=C/c3ccc(Cl)c(Cl)c3)CC2)cc1 [TCMDC-135746] | -26.45 |
| O=C(Nc1ccc(OC2CCN(Cc3ccccc3)C2)c(Cl)c1)c1ccco1 (centres unmarked) [TCMDC-133971] | 37.01 |
| CCCCN1C(=O)C2CC(=O)CC(C3CCCCC3)C2C1=O (centres unmarked) [TCMDC-139128] | 18.42 |
| COCCNCc1ccc(-c2ccc(CNc3ccc4ncccc4c3)cc2)cc1 [TCMDC-140723] | 92.65 |
| O=C(Cc1ccc(F)cc1)NC1CCN(c2ccnc3cc(Cl)ccc23)C1 (centres unmarked) [TCMDC-133668] | 7.133 |
| Cc1oc(-c2cccc(Oc3ccccc3)c2)nc1CN(Cc1cnn(C)c1)C(C)C [TCMDC-124609] | -17.42 |
| CCCCn1c(-c2ccco2)nc2c(c(=O)c3ccccc3n2C)c1=O [TCMDC-124920] | 70.03 |
| Clc1ccc(CNCCCCCCCNCc2ccc(Cl)c(Cl)c2)cc1Cl [TCMDC-138075] | 16.46 |
| COc1ccc(CNC(=O)Nc2cc3cc(-c4ccc(CN5CCCC5)cc4)ccc3n3c(C)nnc23)cc1 [TCMDC-136720] | 98.19 |
| CC(=O)C1(c2ccccc2)CCN(CCC2(c3ccc(Cl)c(Cl)c3)CN(C(=O)c3cccc(Cl)c3)CCO2)CC1 (centres unmarked) [TCMDC-135347] | -30.91 |
| CCn1c(CN2CCN(Cc3ccccc3)CC2)nc2cc(NC(=O)c3cccs3)ccc21 [TCMDC-125164] | 1.939 |
| Cc1ccc(Sc2ccc(NC(=O)CN3CCN(C(=O)c4ccco4)CC3)cc2)cc1C [TCMDC-124861] | 2.666 |
| Cc1cc(NCCCN2CCCC2=O)n2c(nc3ccccc32)c1C#N [TCMDC-124485] | -25.7 |
| COc1ccc2c(c1)ncn2-c1cc(OCc2ccncc2Br)c(C(N)=O)s1 [TCMDC-138876] | 39.96 |

| Compound | % Inhibition [%] |
| --- | --- |
| O=C(N[C@H]1CCCC[C@H]1C(=O)O)c1ccccc1 [TCMDC-124293] | -3.601 |
| c1ccc(CCNCc2cccc(-c3ccccc3CNCc3ccc4c(c3)OCO4)c2)nc1 [TCMDC-140068] | 70.81 |
| CCNc1nc(OCC(F)(F)F)nc(N(c2ccccc2)c2ccccc2)n1 [TCMDC-125801] | -11.7 |
| Cc1nnc(Sc2ncnc3scc(-c4ccc(F)cc4)c23)s1 [TCMDC-125239] | 77.07 |
| CCCc1ccc(NC(=O)c2ccc(CN3CCCN(Cc4cccc(O)c4)CC3)cc2)cc1 [TCMDC-136421] | 2.458 |
| Cn1c(O)c(N=NC(=S)N2CCOCC2)c2ccccc21 [TCMDC-138076] | 88.31 |
| Cc1ccc(-n2c(=O)c3cccnc3n2CC(=O)Nc2cccc(C)c2C)cc1 [TCMDC-125161] | 23.17 |
| COc1ccc(CN(C)CCCc2ccc(NC(=O)c3cccc4c(=O)c5cccc(F)c5[nH]c34)cc2)cc1OC [TCMDC-131964] | 81.66 |
| CC(C)(C)C1CCc2nc(N)nc(N)c2C1 (centres unmarked) [TCMDC-137954] | 82.06 |
| CC1(C)N=C(N)N=C(N)N1OCc1cccc(Cl)c1Cl [TCMDC-131612] | 37.87 |
| COc1ccc2ncc(Cl)c(NCC3(O)CCC(NCc4ccc5c(n4)NC(=O)CS5)CC3)c2n1 (centres unmarked) [TCMDC-134671] | 11.29 |
| Cn1nccc1C(=O)NCCNCc1ccc(-c2ccc(-c3nc4cc(C(F)(F)F)ccc4[nH]3)s2)cc1.O=C(O)C(F)(F)F [TCMDC-133018] | -29.18 |
| Cc1cc(NN=Cc2ccccn2)c2cc(C(F)(F)F)ccc2n1 [TCMDC-142022] | 35.2 |
| CCCn1c(Sc2ccc(C#N)c([N+](=O)[O-])c2)nnc1-c1ccc(Cl)cc1 [TCMDC-135581] | 50.77 |
| CN(C)C(=O)n1cnc(S(=O)(=O)N(C)c2ccc(Cl)cc2)n1 [TCMDC-134395] | 5.684 |
| O=C(Nc1ccc(Cn2ncc(N3CCCNCC3)c(Cl)c2=O)cc1)Nc1ccc(F)cc1[N+](=O)[O-] [TCMDC-141926] | -31.19 |
| CN(CCCNCc1ccc2ccccc2c1)CCCNCc1ccc2ccccc2c1 [TCMDC-137908] | 106.3 |
| C=CCN(C(=O)c1ccc(Cl)c([N+](=O)[O-])c1)c1nc(-c2ccccc2)cs1 [TCMDC-124436] | 137 |
| Cc1cc2nc(-c3ccc(/C=C/C(=O)NCCCc4ccccc4)cc3)[nH]c2cc1C [TCMDC-140436] | -5.063 |
| CCCC(C)NC(=O)C(N)Cc1cccc(I)c1 (stereo not drawn) [TCMDC-141272] | -22.86 |
| O=C(Nc1ccc(-c2nc3ccccc3[nH]2)cc1)C1CCCN(C2CCC2)C1 (centres unmarked) [TCMDC-124687] | -67.58 |
| CN(c1cc(NC(=O)c2ccc(F)cc2)ccn1)C1CCN(Cc2ccc(C#N)cc2)CC1 [TCMDC-134979] | 11.6 |
| Cc1ccccc1C1CCN(C2CCC(NC(=O)c3ccc(-c4cccs4)s3)CC2)CC1 (centres unmarked) [TCMDC-134105] | -3.744 |
| Cc1ccc(Nc2nccc(NCC(O)c3cccc(C)c3)n2)cc1 (centres unmarked) [TCMDC-136569] | -32.98 |
